Reference: PubChem BioAssay (Tox21)
Records with an inconclusive call do not appear. Calls of active or inactive are those of the source. Unless noted, the call rests on the fitted dose curve; in most records, active means well fitted curve in the direction sought with a large enough effect in the repeat runs; inconclusive means weak or mixed curves; inactive means no such curve, though single readings can be large; an effect the other way counts as inactive or inconclusive.

Key:
[1] = tested on: thyroid hormone receptor (rat, GH3 cells); assay: qHTS assay to identify small molecule agonists of the thyroid receptor (TR) signaling pathway (AID 743066; calls by dose curve)
[2] = molecular target: Estrogen receptor (Homo sapiens) (UniProt P03372); assay: qHTS assay to identify small molecule antagonists of the estrogen receptor alpha (ER-alpha) signaling pathway (AID 743069; active means well fitted curve in the direction sought with a large enough effect in the signal ratio in the repeat runs, not every such curve was filed as active; the % refers to the signal ratio)
Sequence of Estrogen receptor (Homo sapiens) (P03372 whole entry, looked up): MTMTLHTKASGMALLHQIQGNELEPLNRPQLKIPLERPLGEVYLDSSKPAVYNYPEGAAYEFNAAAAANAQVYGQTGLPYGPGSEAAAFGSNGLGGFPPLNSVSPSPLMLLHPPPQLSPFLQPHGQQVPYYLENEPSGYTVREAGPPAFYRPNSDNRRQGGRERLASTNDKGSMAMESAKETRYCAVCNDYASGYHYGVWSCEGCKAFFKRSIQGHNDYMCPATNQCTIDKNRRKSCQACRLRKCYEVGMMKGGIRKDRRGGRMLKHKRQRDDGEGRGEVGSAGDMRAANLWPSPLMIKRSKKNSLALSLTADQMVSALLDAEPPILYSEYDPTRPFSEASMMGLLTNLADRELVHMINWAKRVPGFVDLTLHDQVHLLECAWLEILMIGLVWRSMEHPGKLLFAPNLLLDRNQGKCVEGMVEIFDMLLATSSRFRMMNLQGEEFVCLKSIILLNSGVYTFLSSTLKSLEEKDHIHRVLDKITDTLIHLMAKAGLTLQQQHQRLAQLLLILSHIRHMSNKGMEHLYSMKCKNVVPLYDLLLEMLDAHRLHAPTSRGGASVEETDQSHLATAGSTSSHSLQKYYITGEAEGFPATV
In short: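 A 17beta-estradiol challenge was applied right after compound transfer to ER-alpha-UAS-bla HEK293 cells previously kept in charcoal-stripped serum. Plates stood 18 hr at 37C and 5% CO2; fluorescence was read following 2 hr FRET substrate loading at room temperature.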

[3] = qHTS assay to identify small molecule antagonists of the estrogen receptor alpha (ER-alpha) signaling pathway - cell viability counter screen (AID 743074; calls by dose curve;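 further: HEK293 cells carrying ER-alpha-UAS-bla reporter stimulated with 17beta-estradiol; nearly all actives have a fitted effect of over 45% in size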)
[4] = molecular target: Estrogen receptor (Homo sapiens) (UniProt P03372); assay: qHTS assay to identify small molecule agonists of the estrogen receptor alpha (ER-alpha) signaling pathway (AID 743075; calls by dose curve;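 further: HEK293 GripTite cells with ER-alpha and UAS-driven beta-lactamase reporter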)
[5] = molecular target: Estrogen receptor (Homo sapiens) (UniProt P03372); assay: qHTS assay to identify small molecule agonists of the estrogen receptor alpha (ER-alpha) signaling pathway using the BG1 cell line (AID 743079); further: nearly all actives have a fitted effect of over 20% in size
[6] = qHTS assay to identify small molecule antagonists of the estrogen receptor alpha (ER-alpha) signaling pathway using the BG1 cell line (AID 743080; calls by dose curve;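 further: BG1 cells stimulated with 17beta-estradiol alongside compound; series mostly up to about 70 µM; nearly all actives have a fitted effect of over 25% in size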)
In short: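 Seeding, 24 h rest, compound transfer from DMSO, 17beta-estradiol addition, 21.5 h incubation, CellTiter-Fluor (30 min, 37 C), then ONE-Glo (30 min, room temperature): this sequence was run on BG1-Luc-4E2 reporter cells.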

[7] = qHTS assay to identify small molecule antagonists of the estrogen receptor alpha (ER-alpha) signaling pathway using the BG1 cell line - cell viability counter screen (AID 743081);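 further: compound given together with 17beta-estradiol as the ER stimulus; series mostly up to about 70 µM; nearly all actives have a fitted effect of over 45% in size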
Aromatase (Homo sapiens) = Aromatase (Homo sapiens) (UniProt P11511); assay: qHTS assay to identify aromatase inhibitors (AID 743083); further: series mostly up to about 70 µM; nearly all actives have a fitted effect of over 55% in size
Sequence of Aromatase (Homo sapiens) (P11511 whole entry, looked up): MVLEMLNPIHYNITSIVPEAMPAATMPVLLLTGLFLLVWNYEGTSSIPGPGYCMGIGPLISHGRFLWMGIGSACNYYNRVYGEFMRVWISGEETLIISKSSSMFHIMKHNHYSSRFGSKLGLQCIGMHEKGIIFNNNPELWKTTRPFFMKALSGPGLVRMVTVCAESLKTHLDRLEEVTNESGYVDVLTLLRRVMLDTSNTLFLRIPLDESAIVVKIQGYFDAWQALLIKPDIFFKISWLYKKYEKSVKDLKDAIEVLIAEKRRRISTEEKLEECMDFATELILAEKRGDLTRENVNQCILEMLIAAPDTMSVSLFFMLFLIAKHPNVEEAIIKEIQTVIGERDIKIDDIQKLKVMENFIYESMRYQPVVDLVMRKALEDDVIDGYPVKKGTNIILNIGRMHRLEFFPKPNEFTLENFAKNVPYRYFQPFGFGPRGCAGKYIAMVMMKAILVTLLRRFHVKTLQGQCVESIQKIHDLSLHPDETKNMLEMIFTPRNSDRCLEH

[8] = qHTS assay to identify aromatase inhibitors - cell viability counter screen (AID 743084);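 further: cells stimulated with testosterone during compound exposure; nearly all actives have a fitted effect of over 55% in size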
[9] = molecular target: Aryl hydrocarbon receptor (Homo sapiens) (UniProt P35869); assay: qHTS assay to identify small molecule that activate the aryl hydrocarbon receptor (AhR) signaling pathway (AID 743085); further: nearly all actives have a fitted effect of over 15% in size; further: potency means the concentration at half of the fitted maximal effect;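 on activation: HG2L7.5c1 human HepG2 liver cells with stably integrated DRE-driven firefly reporter; series mostly up to about 70 µM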
Sequence of Aryl hydrocarbon receptor (Homo sapiens) (P35869 whole entry, looked up): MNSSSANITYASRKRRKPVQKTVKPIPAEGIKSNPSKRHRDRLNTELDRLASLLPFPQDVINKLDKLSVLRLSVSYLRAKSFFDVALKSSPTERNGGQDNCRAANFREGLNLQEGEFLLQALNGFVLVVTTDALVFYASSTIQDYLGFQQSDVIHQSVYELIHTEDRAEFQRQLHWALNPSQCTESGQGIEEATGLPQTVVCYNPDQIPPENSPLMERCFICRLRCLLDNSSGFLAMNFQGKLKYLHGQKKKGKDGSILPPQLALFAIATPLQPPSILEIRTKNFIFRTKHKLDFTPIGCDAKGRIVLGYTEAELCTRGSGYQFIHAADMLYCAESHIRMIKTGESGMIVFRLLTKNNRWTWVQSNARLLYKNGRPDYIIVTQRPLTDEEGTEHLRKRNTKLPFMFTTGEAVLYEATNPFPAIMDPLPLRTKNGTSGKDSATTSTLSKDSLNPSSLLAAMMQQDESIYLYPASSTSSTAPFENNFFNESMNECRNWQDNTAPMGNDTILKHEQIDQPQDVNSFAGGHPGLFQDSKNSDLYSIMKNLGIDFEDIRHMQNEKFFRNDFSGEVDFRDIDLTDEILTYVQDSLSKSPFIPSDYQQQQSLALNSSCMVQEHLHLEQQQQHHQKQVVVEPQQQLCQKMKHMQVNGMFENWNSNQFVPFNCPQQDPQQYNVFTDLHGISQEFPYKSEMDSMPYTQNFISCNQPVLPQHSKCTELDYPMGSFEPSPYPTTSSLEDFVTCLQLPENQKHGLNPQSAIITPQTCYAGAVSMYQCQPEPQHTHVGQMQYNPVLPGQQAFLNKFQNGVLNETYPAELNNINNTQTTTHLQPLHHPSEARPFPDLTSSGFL
In short: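 Stably transfected human liver carcinoma cells (HG2L7.5c1; 20 DRE-firefly luciferase) were incubated 5 h, dosed, and kept 24 h at 37C. Agonism was scored from increased luciferase luminescence.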

[10] = qHTS assay to identify small molecule that activate the aryl hydrocarbon receptor (AhR) signaling pathway - cell viability counter screen (AID 743086);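 further: HepG2 liver cells carrying the AhR DRE luciferase reporter; series mostly up to about 70 µM; nearly all actives have a fitted effect of over 45% in size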
In short: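 HepG2-AhR-luc (HG2L7.5c1) cells, 4000/well, were preincubated 5 h at 37C, exposed to compound in qHTS format for 24 hr at 37C, then given CellTiter-Fluor for 30 min; viability was read as fluorescence in the reporter wells.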

[11] = molecular target: Peroxisome proliferator-activated receptor gamma (Homo sapiens) (UniProt P37231); assay: qHTS assay to identify small molecule antagonists of the peroxisome proliferator-activated receptor gamma (PPARg) signaling pathway (AID 743191; calls by dose curve; further: series mostly up to about 63 µM; nearly all actives have a fitted effect of over 30% in size)
Sequence of Peroxisome proliferator-activated receptor gamma (Homo sapiens) (P37231 whole entry, looked up): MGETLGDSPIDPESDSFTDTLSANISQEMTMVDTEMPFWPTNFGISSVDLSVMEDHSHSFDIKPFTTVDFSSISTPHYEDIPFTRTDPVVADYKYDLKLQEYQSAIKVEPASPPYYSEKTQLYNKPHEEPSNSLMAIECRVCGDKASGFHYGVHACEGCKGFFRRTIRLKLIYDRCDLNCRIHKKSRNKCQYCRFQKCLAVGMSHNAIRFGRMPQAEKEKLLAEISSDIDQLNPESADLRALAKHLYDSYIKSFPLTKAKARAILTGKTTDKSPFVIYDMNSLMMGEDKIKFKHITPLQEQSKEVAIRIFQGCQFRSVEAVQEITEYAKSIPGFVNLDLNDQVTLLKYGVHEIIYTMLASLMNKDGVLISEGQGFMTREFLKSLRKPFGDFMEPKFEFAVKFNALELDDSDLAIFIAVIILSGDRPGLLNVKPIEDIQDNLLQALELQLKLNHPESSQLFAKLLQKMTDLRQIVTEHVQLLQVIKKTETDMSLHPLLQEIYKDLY
In short: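 GeneBLAzer PPARg UAS-bla HEK293H cells carrying a UAS-driven beta-lactamase reporter were plated at 3000 cells/well, preincubated 5 h at 37C, then given compound for 17 h at 37C; LiveBLAzer B/G FRET substrate was read after 1 h at room temperature.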

[12] = qHTS assay to identify small molecule antagonists of the peroxisome proliferator-activated receptor gamma (PPARg) signaling pathway - cell viability counter screen (AID 743194); further: nearly all actives have a fitted effect of over 55% in size
In short: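 PPARg-UAS-bla HEK293H cells were plated, rested 5 h at 37 C, then treated with compounds plus rosiglitazone (50 nM final) for 17 h at 37 C; viability was then read by CellTiter-Glo luminescence after 30 min at room temperature.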

[13] = qHTS assay for small molecule agonists of the antioxidant response element (ARE) signaling pathway - cell viability counter screen (AID 743203; calls by dose curve; further: nearly all actives have a fitted effect of over 55% in size)
In short: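 Luminescence read-out (CellTiter-Glo, 30 min at room temperature) measured cell viability in the same wells as the ARE beta-lactamase reporter. HepG2 ARE-bla cells were treated with compounds for 16 hrs at 37C/5% CO2.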

[14] = qHTS assay for small molecule activators of the heat shock response signaling pathway - cell viability counter screen (AID 743209); further: nearly all actives have a fitted effect of over 50% in size
In short: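 HSE-bla HeLa; 1500 cells/well; overnight 37 C, 5% CO2; compound 5 h 37 C; LiveBLAzer B/G substrate 2.5 h RT; CellTiter-Glo 30 min RT; luminescence.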

[15] = qHTS assay for small molecule activators of the heat shock response signaling pathway (AID 743210; active means well fitted activation curve with a large enough effect in the signal ratio in the repeat runs, with a control signal flat, not every such curve was filed as active; the % refers to the signal ratio; further: series mostly up to about 63 µM)
In short: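 Heat shock element–beta-lactamase HeLa reporter cells; qHTS with compounds for 5 h at 37 C; detection by FRET substrate fluorescence after 2.5 h at RT.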

[16] = qHTS assay to identify small molecule agonists of the peroxisome proliferator-activated receptor delta (PPARd) signaling pathway - cell viability counter screen (AID 743211); further: nearly all actives have a fitted effect of over 55% in size
In short: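 In the same wells used for beta-lactamase reporter measurement, cytotoxicity is scored by CellTiter-Glo. HEK293H PPARd-bla cells receive compound for 17 h at 37C following a 5 h settling period.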

[17] = molecular target: Peroxisome proliferator-activated receptor delta (Homo sapiens) (UniProt Q03181); assay: qHTS assay to identify small molecule agonists of the peroxisome proliferator-activated receptor delta (PPARd) signaling pathway (AID 743212; calls by dose curve)
Sequence of Peroxisome proliferator-activated receptor delta (Homo sapiens) (Q03181 whole entry, looked up): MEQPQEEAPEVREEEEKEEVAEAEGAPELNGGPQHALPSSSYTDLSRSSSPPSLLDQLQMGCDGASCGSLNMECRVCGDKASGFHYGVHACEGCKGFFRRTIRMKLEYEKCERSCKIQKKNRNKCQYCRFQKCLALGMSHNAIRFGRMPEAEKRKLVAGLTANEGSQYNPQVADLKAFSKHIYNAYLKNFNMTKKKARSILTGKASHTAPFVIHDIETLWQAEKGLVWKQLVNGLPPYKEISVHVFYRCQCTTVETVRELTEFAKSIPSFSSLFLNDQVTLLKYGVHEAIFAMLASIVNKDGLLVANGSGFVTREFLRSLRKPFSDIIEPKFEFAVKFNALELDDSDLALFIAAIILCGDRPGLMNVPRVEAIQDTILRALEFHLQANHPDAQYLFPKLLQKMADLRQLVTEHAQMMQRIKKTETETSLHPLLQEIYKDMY
In short: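 Beta-lactamase reporter read by fluorescence (LiveBLAzer B/G FRET, 2 h, room temperature). Test agents, in DMSO, incubated at 37 C with PPARd-bla HEK293H cells.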

[18] = qHTS assay for small molecule agonists of the antioxidant response element (ARE) signaling pathway (AID 743202; active means well fitted activation curve with a large enough effect in the signal ratio in the repeat runs, not every such curve was filed as active; the % refers to the signal ratio; further: potency means the concentration at half of the fitted maximal effect)
In short: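 Following a 16 h, 37 C exposure of reporter HepG2 cells (ARE-driven beta-lactamase, 2,000 cells/well) to compounds, FRET substrate was applied for 2 h at room temperature and fluorescence intensity recorded.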

[19] = molecular target: Peroxisome proliferator-activated receptor gamma (Homo sapiens) (UniProt P37231); assay: qHTS assay to identify small molecule agonists of the peroxisome proliferator-activated receptor gamma (PPARg) signaling pathway (AID 743094; active means well fitted activation curve with a large enough effect in the signal ratio in the repeat runs, not every such curve was filed as active; the % refers to the signal ratio)
In short: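 HEK293H PPARg-bla cells, 5 h settle at 37C/5% CO2; compound (DMSO) 17 h, 37C; B/G FRET substrate 1 h RT; fluorescence intensity read-out. qHTS format.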

Measured: Potency

CC(Cc1ccccc1)(NC(=O)CN)c1ccccc1 (stereo unspecified)
not listed: [18] | [19]
inactive: all other assays above

CCCC1CCCC(=O)O1 (stereo unspecified)
not listed: [16] | [17] | [19]
inactive: all other assays above

CCCC1CCOC(C)S1 (stereo unspecified)
not listed: [17]
inactive: all other assays above

SCCOCCOCCS
not listed: [18]
inactive: all other assays above

O=[N+]([O-])c1cccc(I)c1
inactive: all assays above

NC(=O)c1ccccc1C(N)=O
active: [9] 54.7 µM | [18] 24.4 µM
not listed: [11] | [16]
inactive: all other assays above

C=CC(=O)OCCCCCCCCCC
not listed: [17] | [19]
inactive: all other assays above

O=C(O)c1ccccc1-n1cc(C(=O)O)c(=O)c2cc(Nc3c(F)cc(F)cc3Cl)c(Cl)cc21
not listed: [12]
inactive: all other assays above

CC(=O)c1ccc(Cl)c(Cl)c1Cl
not listed: [11] | [17]
inactive: all other assays above

O=P(c1ccccc1)(c1ccccc1)c1ccccc1
not listed: [18]
inactive: all other assays above

Clc1nc2ccccc2nc1Cl
not listed: [6] | [11] | [15] | [17] | [19]
inactive: all other assays above

CC(C)Oc1ccccc1O
not listed: [10] | [11]
inactive: all other assays above

CCCCCO
not listed: [7] | [10] | [11] | [19]
inactive: all other assays above

CNc1ccccc1
not listed: [9]
inactive: all other assays above

CC(C)=CCC/C(C)=C/C=N/O
not listed: [9] | [11]
inactive: all other assays above
